From PubChem BioAssay (NCATS) come the findings set out here.

Structures are written as SMILES. Several values for one entry are separate records, joined by “and”; a condition that tells them apart may be missing. Identical values can stand only once. Values without a mark were called inactive. Results filed as inconclusive are left out. Where a structure was tested more than once in an assay, its records may differ in their call. Activity calls are given as the source filed them. Unless noted, calls follow the shape of the dose curve; as a rule, active = well fitted curve in the direction sought with a large enough effect; inconclusive = small, poorly fitted or top-dose-only effect, or another doubt; inactive = no such curve, though single readings can be large; an effect the other way counts as inactive or inconclusive.

Test [1] can be described thus: Drug repurposing screens with cells derived from glioblastoma tumor samples (AID 1345199). Also: nearly all actives have a fitted effect of over 40% in size. Also: potency is read from the fitted curve at half-maximal effect. As to activity, negative = cell killing: % is scaled to controls: 0 for no effect and ±100 for the full control effect. The conditions noted are these: GBM patient neurospheres viability, ATP luminescence, 48 h. Put shortly:
(§1)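 Primary testing used CD133+ neurospheres from four GBM patients, seven concentrations, 48 h exposure and ATP-based viability; confirmation added three slower-growing patient lines.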

The subject of test [2] is Hek293T. Put plainly: Primary qHTS to identify gynecologic anti-cancer compounds using libraries of approved drugs and bioactive compounds (AID 1345084). Also: nearly all actives have a fitted effect of over 55% in size. Also: potency is read from the fitted curve at half-maximal effect. The following applies: Gynecologic cancer cell panel viability, ATPlite luminescence, 48 h, control line for the selectivity index; series mostly up to 57.5 µM. The procedure, abridged:
(§2)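 Cytotoxicity screen measuring ATP content by luciferase luminescence. Each compound is applied at five concentrations for 48 h at 37 C with 5% CO2.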

For test [3], the system named is JEG-3. The description is as above. The conditions noted are these: Gynecologic cancer cell panel viability, ATPlite luminescence, 48 h; series mostly up to 57.5 µM. The procedure, abridged:
as §2
Background: Cellular ATP, detected with luciferase, serves as a proxy for viable cell number.

For test [4], the system named is OV90. Described as above. The conditions noted are these: Gynecologic cancer cell panel viability, ATPlite luminescence, 48 h; series mostly up to 57.5 µM. Put shortly:
as §2

Test [5] has as its system PA-1. Described as above. The following applies: Gynecologic cancer cell panel viability, ATPlite luminescence, 48 h; series mostly up to 57.5 µM. Put shortly: as §2
For test [6], the system named is Tov-21-G. The test is described as above. The conditions noted are these: Gynecologic cancer cell panel viability, ATPlite luminescence, 48 h; series mostly up to 57.5 µM. The procedure, abridged:
as §2

Test [7] deals with Tov112D. Described as above. The conditions noted are these: Gynecologic cancer cell panel viability, ATPlite luminescence, 48 h; series mostly up to 57.5 µM. Put shortly: as §2
Test [8] has as its system astro (control astrocytes). Put plainly: Drug repurposing screens with cells derived from glioblastoma tumor samples (AID 1345199). Also: nearly all actives have a fitted effect of over 40% in size. Also: potency is read from the fitted curve at half-maximal effect. As to activity, negative = cell killing: % is scaled to controls: 0 for no effect and ±100 for the full control effect. The conditions noted are these: viability, ATP luminescence, 48 h; series mostly up to 45.9 µM. The procedure, abridged: as §1
Test [9] relates to SKOV3. The test is described as follows: Primary qHTS to identify gynecologic anti-cancer compounds using libraries of approved drugs and bioactive compounds (AID 1345084). Also: nearly all actives have a fitted effect of over 55% in size. Also: potency is read from the fitted curve at half-maximal effect. The conditions noted are these: Gynecologic cancer cell panel viability, ATPlite luminescence, 48 h; series mostly up to 57.5 µM. Put shortly:
as §2

Test [10] addresses Nuclear receptor subfamily 1 group I member 2 (Rattus norvegicus) (UniProt Q9R1A7). Put plainly: qHTS assay for small molecule activators of the rat pregnane X receptor (rPXR) signaling pathway (AID 651751; call rule not given here; also: 0% is about no effect). The conditions noted are these: rPXR reporter cells, luciferase (One-Glo), 24 h. (Quantitative high-throughput screening tests each substance at several concentrations.)
Setting [11] is: at 45.9 µM (top of the series), tumour line B.
[12] abbreviates: at 45.9 µM (top of the series), tumour line D.
[13] abbreviates: at 46.1 µM (top of the series), tumour line C.
The mark [14] stands for this setting: at 91.6 µM (top of the series), tumour line B.
The mark [15] stands for this setting: at 91.6 µM (top of the series), tumour line D.
[16] abbreviates: at 99.2 µM (top of the series), tumour line C.
Where [17] appears, read: at 20 µM (top of the series), tumour line C.
Where [18] appears, read: at 21.2 µM (top of the series), tumour line B.
Setting [19] is: at 21.2 µM (top of the series), tumour line D.
Where [20] appears, read: at 46 µM (top of the series), tumour line A.
Setting [21] is: at 108 µM (top of the series), tumour line B.
Where [22] appears, read: at 108 µM (top of the series), tumour line D.

Nuclear receptor subfamily 1 group I member 2 (Rattus norvegicus), sequence (Q9R1A7 whole entry, looked up): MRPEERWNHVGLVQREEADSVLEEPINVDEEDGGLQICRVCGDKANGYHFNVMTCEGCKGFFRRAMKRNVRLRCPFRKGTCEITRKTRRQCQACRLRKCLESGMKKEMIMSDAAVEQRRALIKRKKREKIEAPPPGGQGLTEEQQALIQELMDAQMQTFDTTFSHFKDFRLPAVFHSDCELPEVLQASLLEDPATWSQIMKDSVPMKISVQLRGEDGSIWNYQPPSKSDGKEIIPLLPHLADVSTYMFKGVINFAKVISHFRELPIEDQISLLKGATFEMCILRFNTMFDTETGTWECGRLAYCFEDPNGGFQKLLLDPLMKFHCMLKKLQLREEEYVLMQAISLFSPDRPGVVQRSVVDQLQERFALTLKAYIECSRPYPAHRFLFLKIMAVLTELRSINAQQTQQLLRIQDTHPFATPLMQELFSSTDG

On to `CCOc1ccc2c3c1O[C@H]1[C@@H](O)C=C[C@H]4[C@@H](C2)N(C)CC[C@@]341`, for which, in test [1] (setting [11]), the activity, negative = cell killing is -22.9%.

For the compound `N#CC(C#N)=Cc1cc(O)c(O)c(O)c1`, the activity, negative = cell killing in [1] (setting [11]) is -27.1%. Besides, the Potency in test [1] (tumour line D) is 12600 nM (active).

Take `COc1cc2c(cc1OC)[C@@]13CCN4CC5=CCO[C@H]6CC(=O)N2[C@H]1[C@H]6[C@H]5C[C@H]43`: the Potency result in test [2], in test [3], in test [4], in test [5], in [6] and in test [7] was “inactive” each time. For the same compound, the Potency result in [8] is “inactive”. For the same compound, the activity, negative = cell killing in test [1] (setting [11]) was -6.02%; in test [1] (setting [12]), -3.06%; in [1] (setting [13]), 1.45%. Moreover, in test [1] (tumour line A), the Potency was 79.4 nM (active).

With `CO[C@@H]1[C@H](O)[C@@H](O[C@@H]2C[C@H]3CC[C@@H]4C(CC[C@]5(C)[C@@H](C6=CC(=O)OC6)CC[C@]45O)[C@@]3(C)[C@H](O)C2)O[C@H](C)[C@@H]1O[C@@H]1O[C@H](CO)[C@@H](O)[C@H](O)[C@H]1O` (stereo partly specified), the Potency in test [2] is 398 nM (active); in [4] it was 2240 nM (active); in [5], 398 nM (active); in test [9], 562 nM (active); in [6], 199 nM (active); in [7], 100 nM (active).

Consider `COC(=O)C1(C)CCC(O)C2(C)c3cc(O)c(C(C)C)cc3C(O)C(OC(C)=O)C12` (stereo unspecified), for which the Potency entry in test [2], in test [3], in [4], in test [6] and in test [7] was “inactive” in each case.

Regarding `COC1C(O)C(OC2CCC3(C=O)C(CCC4C3CCC3(C)C(C5=CC(=O)OC5)CCC43O)C2)OC(C)C1OC1OC(CO)C(O)C(O)C1O` (stereo unspecified), the Potency in test [2] is 1000 nM (active); in [3], 2240 nM (active); in test [4], 3550 nM (active); in test [9], 708 nM (active); in [6], 631 nM (active); in [7], 316 nM (active).

In the case of `C[C@H]1O[C@@H](O[C@H]2C[C@@H](O)[C@]3(CO)C4C(CC[C@]3(O)C2)[C@@]2(O)CC[C@H](C3=CC(=O)OC3)[C@@]2(C)C[C@H]4O)[C@@H](O)[C@@H](O)[C@H]1O` (stereo partly specified), the Potency in test [2] was 355 nM (active); in test [4] it was 1120 nM (active); in test [5], 562 nM (active); in [9], 224 nM (active); in test [6] it was 178 nM (active); in test [7], 112 nM (active).

On to `CN1C(=O)c2ccccc2NC(=O)[C@]12O[C@@H]2c1ccccc1`, for which the Potency result in [2], in [3], in test [4], in [9], in test [6] and in test [7] was “inactive” in each case.

As to `C[C@H](NC(=O)Cc1cc(F)cc(F)c1)C(=O)N[C@@H]1N=C(c2ccccc2)c2ccccc2N(C)C1=O`, the Potency entry in test [2], in [3], in test [4], in test [5], in test [6] and in [7] was “inactive” each time.

On to `CC(=O)[C@H]1CC[C@H]2[C@@H]3CC[C@@H]4C[C@H](O)CC[C@]4(C)[C@H]3CC[C@]12C`, for which the activity, negative = cell killing in test [1] (setting [11]) was -17.7%. Moreover, in [1] (tumour line D), the Potency was 17800 nM (active).

Turning to `CCCSP(=O)(OCC)SCCC`, the Potency entry in test [2], in test [4], in test [5], in test [9], in [6] and in [7] was “inactive” throughout. Moreover, the Potency result in [8] was “inactive”. Besides, the activity, negative = cell killing in [1] (at 91.6 µM (top of the series), tumour line A) is -29.2%; in test [1] (setting [14]), -4.25%; in test [1] (setting [15]), -15.9%; in test [1] (setting [16]), 13.9%. In addition, the max response in test [10] was 5.9%.

For the compound `COC1=CC=C2[C@H]3Cc4ccc(OC)c5c4[C@@]2(CCN3C)[C@H]1O5`, the activity, negative = cell killing in test [1] (setting [17]) is -9.82%; in test [1] (setting [18]), -2.9%; in test [1] (setting [19]) it was -4.5%; in [1] (setting [14]) it was -4.24%; in test [1] (setting [16]), 12%. Moreover, the Potency in [1] (tumour line A) and in [1] (tumour line D) was 35500 nM (active) throughout. For the same compound, the Potency entry in test [8] was “inactive”.

For `CCNC(C)Cc1cccc(C(F)(F)F)c1` (stereo unspecified), the activity, negative = cell killing is -2.98% in test [1] (setting [11]), -5.81% in test [1] (setting [12]), -19.5% in test [1] (setting [20]) and -4.96% in test [1] (setting [13]). For the same compound, the Potency entry in test [8] is “inactive”.

In the case of `CCOC(=O)/C=C(C)/C=C/C[C@@H](C)CCCC(C)C`, the activity, negative = cell killing in test [1] (setting [11]) was -7.77%; in test [1] (setting [12]), 3.89%; in test [1] (setting [20]) it was -29.3%; in test [1] (setting [13]), -6.42%. In addition, in [8], the Potency entry was “inactive”.

For the compound `[S]=[Sb](=[S])[S][Sb](=[S])=[S]`, the activity, negative = cell killing in test [1] (setting [11]) is -4.98%; in test [1] (setting [12]), -5.67%; in test [1] (setting [20]) it was -28.3%; in test [1] (setting [13]), -1.84%. Also, the Potency result in [8] was “inactive”.

For the compound `CCC(N)Cc1c[nH]c2ccccc12` (stereo unspecified), the activity, negative = cell killing was -19.3% in [1] (setting [11]); -10.1% in test [1] (setting [12]); -22.2% in [1] (setting [13]); -20.5% in test [1] (setting [21]); -20.7% in [1] (setting [22]). The Potency in test [1] (tumour line A) is 31600 nM (active). Besides, the Potency result in test [8] was “inactive”.

For the compound `CN1[C@H]2CC[C@@H]1[C@@H](C(=O)O)[C@@H](OC(=O)c1ccccc1)C2`, the activity, negative = cell killing in test [1] (setting [11]) was -13.9%; in [1] (setting [12]), -11.4%; in [1] (setting [20]), -27%; in [1] (setting [13]) it was -10.2%; in test [1] (setting [16]), -6.57%; in test [1] (at 108 µM (top of the series), tumour line A), -26.2%. Further, the activity, negative = cell killing in [1] (setting [21]) is -7.59%; in test [1] (setting [22]), -7.94%. In addition, the Potency result in test [8] was “inactive”.

With `Cc1ccccc1-n1c(C)nc2ccccc2c1=O`, the activity, negative = cell killing in test [1] (setting [11]) was -8.69%; in test [1] (setting [12]) it was -13.3%; in [1] (setting [13]), -24.2%; in test [1] (setting [14]) it was -8.55%; in test [1] (setting [15]), -15.5%; in test [1] (setting [16]) it was -4.7%. In test [1] (tumour line A), the Potency was 44700 nM (active). The Potency result in [8] is “inactive”.

On to `C[N+]1([O-])[C@@H]2CC(OC(=O)[C@H](CO)c3ccccc3)C[C@H]1[C@@H]1O[C@@H]12` (stereo partly specified), for which the activity, negative = cell killing is 3.96% in test [1] (setting [17]); 5.23% in test [1] (setting [18]); -9% in test [1] (setting [19]); -10.9% in [1] (setting [11]); -17.4% in [1] (setting [12]); 30.8% in test [1] (setting [13]). Also, the Potency result in test [8] is “inactive”.

For the compound `O[C@H]1[C@H]2[C@H](O)CCCN2C[C@H]1O`, the activity, negative = cell killing in test [1] (setting [11]) is 0.771%; in [1] (setting [12]) it was -7.2%; in [1] (setting [20]), -40.5%; in test [1] (setting [13]), -19.9%. Further, in test [8], the Potency result is “inactive”.

As to `O=C1C[C@@H]2OCC=C3CN4CC[C@]56c7ccccc7N1[C@H]5[C@H]2[C@H]3C[C@H]46` (tested in a mixture with another compound), the activity, negative = cell killing in test [1] (setting [11]) is -8.18% and -6.54%; in test [1] (setting [12]), -14.5% and -6.5%; in test [1] (setting [13]), 1.96% and -18.9%. In addition, in test [1] (tumour line A), the Potency was 20000 nM (active). Also, the Potency entry in [8] was “inactive”.

On to `O=C1C2CC=CCC2C(=O)N1SC(Cl)(Cl)Cl` (stereo unspecified), for which the activity, negative = cell killing in test [1] (setting [13]) was -4.36%. The Potency in test [1] (tumour line A) was 7080 nM (active); in [1] (tumour line B), 20000 nM (active); in [1] (tumour line D), 11200 nM (active).

As to `CC(=O)OO`, the activity, negative = cell killing is -7.1% in test [1] (setting [11]), -0.699% in test [1] (setting [12]), -24.9% in [1] (setting [20]) and 3.69% in test [1] (setting [13]). In [8], the Potency result is “inactive”.
